Sampled rows, rich in hits. Any-hit rate of the full collection: about 2.8%.
p-CIP stab down – compounds decreasing mouse p/CIP protein stability. 290,000 tested, 0.01% active. Q05BA5. F442A p/CIP-EGFP cells, EGFP fluorescence, 16 h. decrease of EGFP signal, % at 10 µM;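 active means EGFP signal decrease of at least 30% at 10 µM or well 3 SD below plate mean, unless failing retest; inactive means the rest, including hits failing retest or dose response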
HIF activator – HIF pathway transcriptional activation. activation, % at 7.5 µM (by protocol). U2OS HRE-luciferase reporter, luminescence; normalized: DMSO 0%, desferrioxamine 100%. 300,000 tested, 0.32% active;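 active means mean activation of at least 10% of the iron chelator positive control signal, with at least half of replicates also reaching 10%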
AHR activator – activates the human aryl hydrocarbon receptor; P35869; AHR-responsive luciferase reporter cells, luminescence; activation, % at 5 µM; 320,000 tested, 2.5% active; AID 2796; in the data active means activation above about 47%;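 further: 0% = vehicle wells and 100% = reference agonist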
Platelet DG rel – platelet dense granule release activity | human platelet-rich plasma, SFLLRN dense granule ATP release, luminescence | inhibition, %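 (compounds screened at 7.5 µM in platelet-rich plasma)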 | 300,000 tested, 0.22% active;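 active means mean replicate score, as percent of positive control, at or above 50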
PolyA inhibitor – yeast polyadenylation inhibition. 300,000 tested, 0.02% active. AID 1875. activity score, % at 12 µM. S. cerevisiae SKY197-pL101 polyadenylation reporter, beta-gal luminescence; efflux-impaired pdr1/pdr3 knockout yeast; score 100 = 6 SD above DMSO;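 active means lowest replicate activity score at least 50, where 100 means six control SD above control mean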;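 further: yeast exposed to compound for 9 h at 30 °C; higher score means more reporter readthrough which indicates perturbed polyadenylation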
The depositor's hits bear a star; ? = inconclusive; . = not tested or not shown.

SMILES | p-CIP stab down | HIF activator | AHR activator | Platelet DG rel | PolyA inhibitor
CNc1nc(Nc2ccc(Br)cc2)nc(N)c1[N+](=O)[O-] | 13 | 2 | 70* | 1 | -26
Cc1ccc(NS(=O)(=O)c2cc(NC(=O)c3ccc4c(c3)NC(=O)CS4)ccc2Cl)c(C)c1 | -16 | 0 | 54* | 2 | ?
O=c1oc2ccc(Br)cc2cc1-c1nc2ccccc2o1 | -14 | 0 | 7 | 0 | -18
O=C1c2ccccc2NC(c2ccc(-c3ccccc3F)o2)N1O (centres undefined) | . | . | 54* | . | .
CCc1ccc2nc(NC(=O)C3CSC4(C)CCC(=O)N34)sc2c1 (centres undefined) | . | 3 | 66* | -6 | -6
Cc1nn(-c2ccccc2)c(C)c1/C=N/n1c(-c2ccccc2Br)n[nH]c1=S | -5 | 0 | 51* | -3 | -1
COc1ccc(NC(=O)c2cc(-c3cc(C)cc(C)c3O)n[nH]2)cc1Cl | 2 | 0 | 80* | 0 | -1
CCNC(=S)Nc1cccc([N+](=O)[O-])c1 | 1 | 0 | 3 | -11 | -8
COc1ccc2c(c1OC)C(=O)N1C2SC(C)(C)[C@H]1C(=O)NCC(C)C (some centres undefined) | 2 | 0 | 0 | 24 | -13
Cc1nc2c(N=Nc3ccccc3F)c(N)nn2c(N)c1C#N | -3 | 0 | 60* | -4 | 7
COc1cccc(CNc2nc(-c3cccnc3)nc3ccccc23)c1 | 9 | 0 | 10 | -4 | -25
O=C(CCN1C(=O)S/C(=C\c2ccc(F)cc2)C1=O)Nc1ccc(C(=O)O)c(O)c1 | -16 | 30* | 1 | 9 | 4
O=C(Nc1ccc(Br)c(C(F)(F)F)c1)c1ccccc1 | -7 | 3 | 51* | 4 | -6
NC(=O)c1nsc(C(=O)N(c2ccc(F)cc2)C(C(=O)NCC2CCCO2)c2c[nH]c3ccccc23)c1N (centres undefined) | -11 | 0 | 74* | -4 | -16
CCC(C)NC(=O)c1cn(CC)c2cc(N3CCN(C(=O)c4ccco4)CC3)c(F)cc2c1=O (centres undefined) | 1 | -1 | 2 | 2 | 0
Cc1cccc(NCC(=O)N/N=C\c2c[nH]c3ccccc23)c1 | -2 | 1 | 78* | 2 | 7
CCOC(=O)CN1C=C(c2ccc3ccccc3n2)C(C[N+](=O)[O-])c2ccccc21 (centres undefined) | -31 | 2 | 67* | -1 | 12
CC(C)Cc1nc(SCc2cccnc2)c2c(=O)n(C)c(=O)n(C)c2n1 | 2 | -1 | 18 | 9 | 26
COc1ccc(-c2cnn3c4c(c(C)nc23)CCN4C2CCCC2)cc1OC | 6 | 0 | 11 | 1 | -2
CCN(CC)c1ccc(NC(=O)c2nc3nc(C)cc(C(F)F)n3n2)cc1 | -10 | 0 | 1 | -10 | -13
Cc1c(C)n(CC(O)CN2C(=O)c3ccccc3S2(=O)=O)c2ccccc12 (centres undefined) | -1 | 1 | 21 | 5 | -19
CCc1ccccc1NC(=O)CN1C(=O)c2ccccc2S1(=O)=O | -1 | -53 | -1 | -4 | 5
O=C(/C=C/c1cccc(Cl)c1)Nc1ncccn1 | 2 | 2 | 64* | 0 | 1
CC(C)NC(=O)Cn1cc(S(=O)(=O)N2CCCC2)c(S(=O)(=O)N2CCCC2)c1 | 8 | -1 | 2 | -12 | -8
CCOC(=O)c1c(C)[nH]c(C)c1S(=O)(=O)NCc1cc(C)ccc1C | 3 | 0 | 9 | 6 | -10
SMILES | p-CIP stab down | HIF activator | AHR activator | Platelet DG rel | PolyA inhibitor
NC(=O)CCCn1c(C(=O)c2cc(Cl)c(N)c(Cl)c2)c2ccc([N+](=O)[O-])cc2[n+]1[O-] | . | 3 | 77* | -3 | -12
COc1ccccc1NC(=O)c1cc2ccccc2nc1C | -5 | 0 | 57* | 1 | 8
O=C(COc1ccccc1/C=C1\SC(=O)NC1=O)Nc1ccc(F)cc1 | -3 | 0 | 98* | 7 | -1
COc1ccc(N(C)C(=O)C2CCCN2S(=O)(=O)c2cccc3nsnc23)c(OC)c1 (centres undefined) | 10 | -1 | 1 | -2 | 20
O=C(CSc1nc(C2CCCCC2)n(-c2ccccc2)n1)NCC(F)(F)F | -4 | 0 | 1 | 27 | 4
Cc1cccc(C(=O)NC(=S)NNC(=O)c2cccs2)c1 | -9 | 3 | 18 | -4 | -44
CC(=O)Nc1ccc(S(=O)(=O)NNC(=O)c2cc3c4ccccc4n(C)c3s2)cc1 | 1 | 0 | 75* | -2 | -22
COc1ccc(CN2C(=NC(=O)C3CCCCC3)SC3CS(=O)(=O)CC32)cc1 (centres undefined) | -22 | 0 | 6 | 4 | 20

From PubChem BioAssay
